The record followed here is publication PMC5540273 (PLoS ONE, 2017).

Structures are written as SMILES.

Test systems include LCK; LIMK1; LIMK2; LRRK2; LTK; LYN; MAK; MAP3K15; MAP3K1; MAP3K2; MAP3K3; MAP3K4; MAP4K2; MAP4K3; MAP4K4; MAP4K5; MAPKAPK2.
Common to all, as to conditions: concentration: 1 μM, replicates: in singlicate; n = 1
In another test the test system is T1, LKB1.
T1 construct: gene STK11

A further test relates to T2, LOK.
T2 construct: gene STK10

The next test concerns T3, LZK.
T3 construct: gene MAP3K13
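Also: KINOMEscan kinase panel screen.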

For `COc1cccc2c(-c3ccncc3)c(-c3ccc(F)cc3)nn12` [GW468513], the “%Inh” value with LCK turned out to be 23%; in the test with LIMK1 it was 0%; with LIMK2, 0%; in the test with LKB1 it was 0%; with LOK, 0%; with LRRK2 it was 48%. Also, the “%Inh” value in the test on LTK was determined as 28%; in the test on LYN, 0%; in the test on LZK it was 0%; in the test with MAK, 27%; in the test with MAP3K15, 0%; with MAP3K1, 5%. Moreover, the “%Inh” value is given as 3% in the test on MAP3K2; 0% in the test on MAP3K3; 6% with MAP3K4; 0% in the test with MAP4K2; 0% in the test on MAP4K3; 33% in the test with MAP4K4. The “%Inh” value is on record as 2% with MAP4K5 and 13% in the test on MAPKAPK2.
For `O=C(Nc1n[nH]c2nc(-c3ccccc3)ccc12)C1CC1` [SB-708999], the “%Inh” value with LCK worked out at 9%; with LIMK1, 0%; in the test with LIMK2 it was 31%; with LKB1, 0%; with LOK, 30%; in the test with LRRK2, 0%. Further, the “%Inh” value with LTK was 0%; in the test on LYN it was 21%; with LZK it was 2%; with MAK, 38%; with MAP3K15, 3%; in the test on MAP3K1, 17%. Besides, the “%Inh” value in the test on MAP3K2 stood at 6%; with MAP3K3, 0%; in the test on MAP3K4, 28%; in the test with MAP4K2, 0%; with MAP4K3 it was 1%; with MAP4K4, 53%. Further, the “%Inh” value was found to be 12% in the test on MAP4K5 and 4% in the test with MAPKAPK2.
For `COc1ccc(C2=C(Nc3cccc(O)c3)C(=O)NC2=O)cc1` [SB-390766], the “%Inh” value was 0% in the test on LCK; 0% in the test with LIMK1; 10% with LIMK2; 0% in the test on LKB1; 0% in the test on LOK; 5% in the test with LRRK2. The “%Inh” value with LTK was found to be 30%; in the test with LYN it was 52%; with LZK it was 6%; with MAK, 0%; in the test with MAP3K15 it was 0%; in the test on MAP3K1, 24%. Further, the “%Inh” value in the test with MAP3K2, in the test with MAP3K3, with MAP3K4, in the test on MAP4K2, in the test with MAP4K3 and with MAP4K4 was 0% throughout. In addition, the “%Inh” value in the test on MAP4K5 and in the test with MAPKAPK2 was 0% throughout.
Turning to `Cc1ccc(Nc2ccnc(Nc3ccc(C)c(F)c3)n2)cc1O.Cl` [GW582868], the “%Inh” value is given as 59% in the test on LCK; 0% with LIMK1; 0% with LIMK2; 0% with LKB1; 5% in the test on LOK; 57% with LRRK2. The “%Inh” value in the test with LTK was 0%; with LYN, 22%; with LZK, 24%; in the test with MAK, 17%; in the test with MAP3K15, 0%; in the test with MAP3K1 it was 2%. For the same compound, the “%Inh” value in the test on MAP3K2 was determined as 0%; with MAP3K3, 0%; in the test on MAP3K4, 40%; in the test on MAP4K2, 0%; in the test on MAP4K3, 96.8%; in the test with MAP4K4, 5%. Moreover, the “%Inh” value in the test with MAP4K5 was 2%; in the test with MAPKAPK2, 0%.
For `CN(c1ccc2c(c1)nc(NCc1ccccc1)n2C)c1ccnc(Nc2ccc(CS(C)(=O)=O)cc2)n1.Cl` [GW811603], the “%Inh” value with LCK stood at 59%; with LIMK1, 1%; in the test on LIMK2, 0%; in the test on LKB1, 0%; in the test with LOK, 99.5%; in the test on LRRK2 it was 0%. The “%Inh” value with LTK is recorded as 37%; with LYN, 52%; in the test with LZK, 0%; with MAK, 33%; in the test on MAP3K15 it was 13%; in the test with MAP3K1, 0%. The “%Inh” value in the test on MAP3K2 is on record as 0%; with MAP3K3 it was 56%; in the test on MAP3K4, 0%; in the test on MAP4K2 it was 0%; with MAP4K3, 33%; in the test with MAP4K4, 2%. In addition, the “%Inh” value with MAP4K5 and in the test on MAPKAPK2 was 0% in each case.
With `CC(C)NCC(Cc1ccccc1)NC(=O)c1cc(Br)c(-c2ccnc3[nH]ccc23)s1.Cl.Cl` (stereo not shown) [GSK1383281], the “%Inh” value in the test with LCK worked out at 11%; in the test with LIMK1, 0%; with LIMK2, 11%; in the test with LKB1, 0%; in the test on LOK, 0%; in the test with LRRK2, 0%. Further, the “%Inh” value is reported as 0% in the test with LTK; 0% in the test with LYN; 0% with LZK; 34% in the test on MAK; 0% in the test on MAP3K15; 0% in the test with MAP3K1. Moreover, the “%Inh” value in the test with MAP3K2 was found to be 34%; with MAP3K3, 0%; in the test on MAP3K4 it was 0%; in the test with MAP4K2, 0%; with MAP4K3, 0%; in the test on MAP4K4, 27%. In addition, the “%Inh” value with MAP4K5 and with MAPKAPK2 was 0% throughout.
Turning to `CNc1nccc(-c2ccc3c(N)n[nH]c3c2)n1` [GSK2206003], the “%Inh” value with LCK is recorded as 19%; with LIMK1, 0%; in the test on LIMK2, 0%; in the test on LKB1, 5%; with LOK, 23%; in the test on LRRK2, 1%. Moreover, the “%Inh” value in the test with LTK amounted to 27%; with LYN, 0%; in the test with LZK, 0%; in the test with MAK, 29%; in the test on MAP3K15, 0%; in the test with MAP3K1 it was 14%. Further, the “%Inh” value in the test with MAP3K2 turned out to be 0%; in the test with MAP3K3, 0%; in the test with MAP3K4 it was 0%; with MAP4K2, 54%; with MAP4K3, 0%; with MAP4K4 it was 13%. Further, the “%Inh” value in the test on MAP4K5 and in the test with MAPKAPK2 was 0% throughout.
Regarding `Cl.Cl.NCC(NC(=O)c1cc(-c2cccnc2)c(-c2ccnc3[nH]ccc23)s1)c1ccccc1` (stereo not shown) [GSK1323434], the “%Inh” value in the test with LCK amounted to 33%; with LIMK1, 0%; in the test on LIMK2 it was 0%; in the test with LKB1, 22%; in the test on LOK it was 0%; in the test with LRRK2, 0%. Moreover, the “%Inh” value in the test with LTK is listed as 0%; with LYN it was 0%; with LZK, 77%; in the test on MAK it was 21%; in the test on MAP3K15 it was 0%; in the test on MAP3K1, 7%. The “%Inh” value is recorded as 3% in the test with MAP3K2; 0% with MAP3K3; 0% in the test with MAP3K4; 41% with MAP4K2; 0% in the test with MAP4K3; 82% with MAP4K4. Further, the entries for the “%Inh” value with MAP4K5 and in the test with MAPKAPK2 were 0% and 6%, respectively.
